# Measurements published in PubChem BioAssay AID651791 (National Center for Advancing Translational Sciences (NCATS), 2012).
# Inconclusive results are not listed. Active and inactive are the calls of the source. Calls come from the whole dose curve; as a rule, active = well fitted inhibition curve with a large enough effect; inconclusive = small, poorly fitted or top-dose-only effect; inactive = no such curve, though single readings can be large or run the other way.
# Test: InCell qHTS Assay for Inhibitors of the mTORC1 Signaling Pathway in MEF (Tsc2-/-, p53-/-) Cells: Hit Validation;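 note: phospho-S6 Ser235/236 signal normalized to propidium iodide cell count per well; nearly all actives have a fitted effect of over 75% in size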
# Settings: phospho-rpS6 immunofluorescence, 24 h; activity change, negative = inhibition: at 38.3 µM (top of the series)
# Potency is the fitted concentration of half-maximal effect.
SMILES,"activity change, negative = inhibition [%]",Potency
CC(C)c1ccc(NS(=O)(=O)c2ccc3nc(-c4ccccc4)[nH]c3c2)cc1,-100,–
O=C(c1ccc(CS(=O)c2ccccc2Cl)o1)N1CCN(c2cccc(Cl)c2)CC1 (stereo not given),-100,–
CCOC(=O)c1cnc2ccc(C)cc2c1Nc1ccc(N(CC)CC)cc1,-100,–
COc1ccc(-c2noc(CSc3nc(N)cc(=O)[nH]3)n2)cc1,-100,–
Cc1ccc(NC(=O)CCNS(=O)(=O)c2cccc3nonc23)cc1Cl,-100,–
CC1CCCCN1c1nnc(NC(=O)Nc2ccccc2F)s1 (stereo not given),-100,–
CCCCn1c(=N)n(CCOc2ccccc2OC)c2ccccc21,–,7.36 µM (active)
CCn1c(=O)sc2cc(NS(=O)(=O)c3ccc(F)c(C)c3)ccc21,-100,–
CCOc1ccc(NC(=O)N(Cc2c[nH]c3ccccc23)C2CCCCCC2)cc1,-100,–
COc1cc(C)ccc1OCCn1c(-c2ccc(Cl)cc2)nc2ccccc2c1=O,-100,–
Oc1ccc(NCc2ccccc2OCc2ccc(Cl)cc2)cc1,-100,–
CCCS(=O)(=O)c1ncc(Cl)c(C(=O)N2CCN(c3ccc(OC)cc3)CC2)n1,–,1.85 µM (active)
COc1ccc(NS(=O)(=O)c2ccc(-n3cccn3)cc2)cc1OC,-100,–
CCCCOc1ccc(Cn2c(=O)sc3ccccc32)cc1,-100,–
O=C(Nc1cccc(C(F)(F)F)c1)c1cnn(-c2cccc(F)c2)c1C1CCNCC1,-100,–
CCOc1cc(C2CC(=O)Nc3cc4c(cc32)OCCO4)ccc1O (stereo not given),-100,–
COc1ccccc1NC(=O)CSc1ccc(-c2ccccn2)nn1,-100,–
CCCCOc1ccccc1C1CC(=O)Nc2ccc3ccccc3c21 (stereo not given),-100,–
O=C(Nc1ccc(F)c(Cl)c1)c1cc(S(=O)(=O)N2CCCc3ccccc32)ccc1F,-100,–
COc1ccc2nc(NC(=O)c3nc(S(=O)(=O)Cc4ccccc4)ncc3Cl)sc2c1,–,1.65 µM (active)
Cc1cc(-c2ccc(S(=O)(=O)Nc3cccc(C)c3C)s2)on1,-21.8,–
Cc1ccc(OCC(O)Cn2c(=N)n(CCN3CCCCC3)c3ccccc32)cc1 (stereo not given),–,16.5 µM (active)
COc1ccc2c(CNCCc3cccs3)c(C(=O)O)n(Cc3ccc(F)cc3Cl)c2c1,-100,–
COc1cc(C(=O)n2nc(C)c(Sc3ccc(Cl)cc3)c2C)cc(OC)c1OC,-100,–
O=C(NCCc1ccc(Cl)cc1)C(=O)NCC(c1cccs1)S(=O)(=O)c1cccs1 (stereo not given),-100,–

SMILES,"activity change, negative = inhibition [%]",Potency
CCC(C)S(=O)(=O)c1oc(-c2ccc(F)cc2)nc1S(=O)(=O)c1ccc(F)cc1 (stereo not given),–,1.47 µM (active)
COc1ccc(C)cc1NC(=O)CCNS(=O)(=O)c1cccc2nonc12,-100,–
COCCCNC(=O)c1cc2c(=O)oc3ccc(C)cc3c2s1,-100,–
Cc1n[nH]c(C)c1S(=O)(=O)N(CC(=O)Nc1ccc(C(F)(F)F)cc1)c1ccc(C(C)C)cc1,-23.7,–
COc1ccc(/C=C/C(=O)Nc2ccc3nc(N4CCC(C)CC4)cc(C)c3c2)cc1OC,-100,–
CCOC(=O)c1ccc(N2C(=O)c3n[nH]c(C)c3C2c2cccc(Br)c2)cc1 (stereo not given),-100,–
COc1ccc(S(=O)(=O)Nc2ccc3oc4c(c3c2)CCCC4)cc1,-100,–
CCc1ccccc1NC(=O)CSc1nc2c(oc3ccccc32)c(=O)n1-c1ccccc1F,-100,–
COc1ccccc1NC(=O)c1sc(-c2ccc(Cl)cc2)cc1N,-100,–
C#CCN1C(=O)C(O)(CC(=O)c2ccc(OC)c(OC)c2)c2cc(Br)ccc21 (stereo not given),-100,–
COc1ccc(CCCc2nnc(SCC(=O)Nc3ccc(OC)cc3)o2)cc1,-100,–
Cc1cccc(N2CCN(C(=O)C3CCN(C(=O)c4cc5sccc5n4C)CC3)CC2C)c1 (stereo not given),-100,–
COc1cccc(-n2c(-c3ccco3)nc3c(cnn3-c3ccc(C)cc3)c2=O)c1,-100,–
COc1ccccc1C1C=C(c2ccc(Cl)cc2)Nc2nc(-c3ccc(Cl)cc3)nn21 (stereo not given),-100,–
CCOc1ccc(N(C(C)C(=O)Nc2cc(Cl)ccc2OC)S(C)(=O)=O)cc1 (stereo not given),-100,–
CCC(C)S(=O)(=O)c1oc(-c2cccs2)nc1S(=O)(=O)c1ccccc1 (stereo not given),–,1.17 µM (active)
Cc1ccccc1CS(=O)(=O)c1ncc(Cl)c(C(=O)Nc2nnc(C(C)C)s2)n1,–,18.5 µM (active)
COc1ccccc1-c1noc(CSc2nc3ccc(C)cc3[nH]2)n1,-100,–
CCc1ccc(NC(=O)C2CCCN(S(=O)(=O)c3c(C)noc3/C=C/N(C)C)C2)cc1 (stereo not given),–,14.7 µM (active)
COc1cccc(C2CC(=O)Nc3cc4c(cc32)OCCO4)c1OC (stereo not given),-100,–
COc1ccc(NC(=O)CSc2nc3ccccc3n2Cc2cccc(OC)c2)cc1,-100,–
CCOc1ccc(S(=O)(=O)Nc2ccc(OC)c(Cl)c2)c2cccnc12,-100,–
Cc1c(C(=O)OC2CCCCC2)[nH]c2c1C(=O)CC(c1ccccc1)C2 (stereo not given),-24.8,–
COc1ccc(OCC(O)Cn2c(=N)n(CCN3CCCCC3)c3ccccc32)cc1 (stereo not given),-100,–
O=C(CCCn1c(=O)c2ccccc2n(Cc2cccc(Cl)c2)c1=O)NCCc1ccc(Cl)cc1,-100,–

SMILES,"activity change, negative = inhibition [%]",Potency
O=C(Nc1ccc(Cl)c(C(F)(F)F)c1)c1ccc2c(c1)CCN2S(=O)(=O)c1ccccc1,-100,–
Nc1nc(Nc2ccccc2F)sc1C(=O)c1ccc(Cl)cc1,-100,–
CC(C)(C)C(=O)Nc1ccc(-c2nc3ccc(NC(=O)C(C)(C)C)cc3[nH]2)cc1,-27,–
O=C(NCc1ccccc1Cl)C(=O)NCC(c1cccs1)S(=O)(=O)c1cccs1 (stereo not given),-100,–
COc1ccc(Cl)cc1S(=O)(=O)NCc1ccc2c(c1)CCN2C(=O)c1cccc(C)c1,-8.71,–
Cc1c(Cl)cccc1NC(=O)c1oc2ccc(S(=O)(=O)N3CCC4(CC3)OCCO4)cc2c1C,-22.5,–
CCCCNC(=O)c1ccc2c(c1)N=C(CC)c1ccccc1S2,-16,–
CC(C)(C)c1ccc(-c2nc(S(=O)(=O)c3ccccc3)c(N3CCOCC3)o2)cc1,-100,–
COc1ccc(Oc2nc3c(C)cccn3c(=O)c2/C=C(\C#N)c2nc3ccccc3[nH]2)cc1,-100,–
CCC1=Nc2cc(C(=O)NC3CCCC3)ccc2Sc2ccc(Br)cc21,-100,–
CC(C)c1ccc(C2Sc3ccccc3NC3=C2C(=O)c2ccccc23)cc1 (stereo not given),-100,–
CCC1=Nc2cc(C(=O)NC3CCC(C)CC3)ccc2Sc2ccc(C)cc21 (stereo not given),-100,–
CCc1ccc(S(=O)(=O)N(C(=O)Oc2ccccc2)c2ccc3oc(C)c(C(=O)OC)c3c2)cc1,-12.1,–
Cc1cc(OCC(=O)Nc2cc(-c3nc4ccccc4[nH]3)ccc2C)ccc1Cl,-100,–
CC1CCN(S(=O)(=O)c2ccc(C(=O)Nc3sc4c(c3C(N)=O)CC(C)(C)NC4(C)C)cc2)CC1,–,14.7 µM (active)
COc1ccc(OC)c(NC(=O)c2nnn(CC(=O)Nc3ccc(C(C)C)cc3)c2N)c1,-100,–
Cc1cccc(CSc2cn(CC(=O)N3CCCCCC3)c3ccccc23)c1,-100,–
O=S(=O)(NCC(c1ccco1)N1CCN(c2ccc(F)cc2)CC1)c1ccccc1 (stereo not given),-100,–
CCOc1ccc(S(=O)(=O)NCCc2sc(-c3ccc(C)cc3)nc2C)cc1,-100,–
CCOc1ccc(/C=C/c2nc3ccccc3n2S(=O)(=O)c2cccc(Cl)c2)cc1,-100,–
Cc1ccccc1NC(=O)c1sc2nc3c(cc2c1N)CCCC3,-100,–
CCS(=O)(=O)c1ncc(Cl)c(C(=O)Nc2ccc(S(=O)(=O)N(C)c3ccccc3)cc2)n1,–,1.85 µM (active)
Cc1cccc(C(=O)Nc2c3c(nn2-c2ccc(Cl)cc2)CS(=O)(=O)C3)c1,-100,–
CCCN1C(=O)C(Cc2nc3ccccc3c(=O)n2CC)c2cc(Br)ccc21 (stereo not given),-100,–
Cc1cccc(OCC(=O)Nc2ccc3c(c2)N(C)C(=O)c2ccccc2S3)c1,-100,–
